Only some compounds are listed: those with a hit (about 11% of all), similar ones and a draw of the others.
ALDH1A1 block – inhibitors of human aldehyde dehydrogenase 1A1 | P00352 | Potency, µM (doses to about 75.3 µM), for the others: at the highest dose activity, negative = inhibition, actives largely listed as inhibitors | hit rate 7.3% among 220,000 | Purified ALDH1A1, NADH fluorescence, propionaldehyde substrate;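 also: potency is read from the fitted curve at half-maximal effect; plate controls were no enzyme wells and a reference inhibitor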
IMPase cell inh – membrane-permeable compound that blocks inositol monophosphatase; 120,000 tested, under 10 active; CHO-M1 cells, IP1 accumulation, HTRF TR-FRET ratio; inhibition (IP1 accumulation), % at 46.1 µM; P97697; AID 901; active = well fitted curve in the direction sought with a large enough effect in the signal ratio, not every such curve was filed as active; inconclusive = small, poorly fitted or top-dose-only effect, or a change in a side signal; inactive = no such curve, though single readings can be large or run the other way; the % refers to the signal ratio;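 also: cells stimulated with carbachol in lithium chloride buffer; plate controls were DMSO basal wells for no effect and reference inhibitor wells for full effect; higher means more IMPase inhibition seen as more IP1 and lower FRET ratio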
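Measured: the HTRF emission ratio (665/620 nm) plus the 620 nm donor channel, each fitted to the Hill equation to give AC50. Cells were CHO-M1 given compounds up to 46 uM and a 30 min carbachol stimulation at 37C.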
PNC inhibitor – blocks assembly of the perinucleolar compartment; PC3M PTB-GFP, PNC prevalence imaging, 16 h; stronger effect = lower value; activity change (PNC), negative = inhibition, % at 10 µM; hit rate 3.1% among 140,000;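 active = readout at or below -70, meaning at least 70% loss of cells showing the perinucleolar compartment, a nuclear body marking cancer cells; inconclusive = readout between -30 and a set limit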;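 also: plate controls were DMSO wells for no effect and camptothecin positive control wells for full effect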
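Compounds are pinned in duplicate onto adhered PC3M cells stably expressing GFP-tagged PTB and incubated 16 h at 37 C. Cells are then fixed, nuclei stained with Hoechst, and PNC-positive cells counted.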
HPGD inh – HPGD (human) dehydrogenase inhibition. P15428. purified HPGD, NADH fluorescence kinetic, PGE2 substrate. Potency, µM, without a hit: at the top dose activity change, negative = inhibition, usual class: inhibitors. hit rate 4.3% among 150,000. AID 894; also: potency is read from the fitted curve at half-maximal effect
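20 nM HPGD preincubated 15 min at room temperature with compound in 50 mM Tris-HCl pH 8, 0.01% Tween 20. Started with 1 mM NAD+ and 30 uM prostaglandin E2; NADH fluorescence (360/450 nm) read 5 times over 30-s intervals, last minus first.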
IMPase Li inh – IMPase inhibition in cells with lithium potentiation; CHO-M1 cells, IP1 TR-FRET (IP-One), carbachol + lithium; Potency, µM (doses to about 59.4 µM), for inactives: at the highest dose activity, negative = IMPase inhibition, most hits filed as inhibitors; hit rate 0.35% among 210,000; AID 1457; active = well fitted curve in the direction sought with a large enough effect; inconclusive = small, poorly fitted or top-dose-only effect, or another doubt; inactive = no such curve, though single readings can be large; an effect the other way counts as inactive or inconclusive;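 also: IP1 builds up when IMPase is blocked and the TR-FRET signal falls; potency is read from the fitted curve at half-maximal effect; plate controls were basal vehicle for no effect and high inhibitor control for full effect; nearly all actives have a fitted effect of over 50% in size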
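IP1 accumulation measured by competitive TR-FRET in lysed CHO-M1 cells after 30 min compound exposure at 37C, with a small lithium addition to potentiate weak responses. Hill-equation AC50 from ratio and donor-channel data.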
ALOX12 inhib – inhibitors of human 12-lipoxygenase (ALOX12) | P18054 | purified 12-hLO, xylenol orange hydroperoxide absorbance | Potency, µM (doses to about 57.1 µM), for the others: top-dose activity change, negative = inhibition, usual class: inhibitors | hit rate 0.12% among 150,000; active = well fitted curve in the direction sought with a large enough effect; inconclusive = small, poorly fitted or top-dose-only effect, or another doubt; inactive = no such curve, though single readings can be large; an effect the other way counts as inactive or inconclusive; also: potency is read from the fitted curve at half-maximal effect; nearly all actives have a fitted effect of over 55% in size
Target sequence (P18054 whole entry, looked up): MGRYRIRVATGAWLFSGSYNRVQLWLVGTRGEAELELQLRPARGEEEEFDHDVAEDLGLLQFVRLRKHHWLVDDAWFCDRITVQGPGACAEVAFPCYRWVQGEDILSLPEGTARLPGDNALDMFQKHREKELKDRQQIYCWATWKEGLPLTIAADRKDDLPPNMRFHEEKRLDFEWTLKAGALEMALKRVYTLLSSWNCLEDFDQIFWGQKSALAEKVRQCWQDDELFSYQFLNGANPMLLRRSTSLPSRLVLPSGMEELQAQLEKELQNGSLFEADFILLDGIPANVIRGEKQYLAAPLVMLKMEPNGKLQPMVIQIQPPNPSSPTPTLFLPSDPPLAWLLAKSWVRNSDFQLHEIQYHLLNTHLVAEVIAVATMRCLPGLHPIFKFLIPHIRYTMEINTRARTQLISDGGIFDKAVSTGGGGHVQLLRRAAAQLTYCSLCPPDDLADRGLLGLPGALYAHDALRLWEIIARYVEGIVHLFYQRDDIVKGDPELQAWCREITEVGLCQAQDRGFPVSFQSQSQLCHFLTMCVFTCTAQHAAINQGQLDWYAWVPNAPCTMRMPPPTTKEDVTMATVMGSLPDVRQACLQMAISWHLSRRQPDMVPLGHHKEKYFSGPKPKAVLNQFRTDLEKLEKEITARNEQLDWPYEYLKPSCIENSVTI
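Xylenol orange chromogenic assay: hydroperoxide from 12hLO oxidises Fe(II), giving red-shifted Fe(III)-XO absorbance. Conditions: 150 nM enzyme, 40 uM arachidonic acid, 25 mM Hepes pH 7.0, 0.01% Triton X-100, 30 min, room temperature.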
* = called active by the depositor; ? = inconclusive; . = not tested or not shown; [ ] = remark or other dose. Unless noted, calls follow the shape of the dose curve; as a rule, active = well fitted inhibition curve with a large enough effect (not every such curve was filed as active); inconclusive = small, poorly fitted or top-dose-only effect, or another doubt; inactive = no such curve, though single readings can be large or run the other way. Unless noted, % is scaled to controls: 0 for no effect and ±100 for the full control effect.

SMILES	ALDH1A1 block	IMPase cell inh	PNC inhibitor	HPGD inh	IMPase Li inh	ALOX12 inhib
FC(F)(F)c1ccccc1-c1nccc(N2CCNCC2)n1	15%	.	.	.	2%	.
O=C1NC2(CCCCC2)Oc2ccccc21	16µM*	-5	28	-12%	23%[38.3 µM]	3%
CCC(=O)c1c(O)cc(O)cc1O	-13%	.	.	-18%	29%	4%
Cc1cccc(N=Nc2cnc(N)s2)c1	-6%	.	.	.	.	.
COc1ccc(NCc2ccc(OC)c(OC)c2)cc1	28µM*	8	-12	-12%	6%[38.3 µM]	-14%
O=C1Nc2ccccc2OCc2c1cccc2[N+](=O)[O-]	1%	.	.	.	1%	.
Cc1ccc(NC(=O)/C=C/c2ccco2)nc1	6%	4	-100*	-3%	3%	-2%
COc1cc(OC)c(-c2c3cc(O)c(=O)cc-3oc3cc(O)c(O)cc23)cc1OC	10µM*	18	-27	16µM*	5%	-21%
O=c1c(Cc2c(F)cccc2Cl)c(O)ccn1Cc1ccc2c(c1)OCO2	7.9µM*	.	.	.	4%	.
COC(=O)c1ccc(NC(=O)CC2Nc3cc(C)c(C)cc3NC2=O)cc1 (centres undefined)	.	-1	.	.	.	.
Cc1ccc(C(C#N)c2ccc3c(C(F)(F)F)cc(C(F)(F)F)nc3n2)cc1 (centres undefined)	-9%	9	-24	-9%	11%[38.3 µM]	-5%
Cc1csc(NC(=O)CSc2nc3ccccc3s2)n1	-4%	2	13	-12%	21%[38.3 µM]	-10%
Fc1cnc(N2CCc3ccccc32)nc1N1CCc2ccccc21	2.2µM*	-13	33	?	?	4%
Cc1ccc(NCCC(=O)c2ccc(Cl)cc2)cc1	1.4µM*	10	34	-2%	-10%[38.3 µM]	-3%
NC(=O)C1CCN(C(=O)CCSc2ccc(Cl)cc2)CC1	2%	.	.	.	1%	.
CC(C)(C)C(=O)NC1CCN(S(C)(=O)=O)CC1	13%	4	-100*	-9%	-3%	-4%
Cc1cc(Br)c(OCc2ccc(C(=O)N/N=C3\CC4CC=CC34)cc2)c(Br)c1 (centres undefined)	8.9µM*	.	21	13µM*	-2%	0%
CC1(C)CC2CC(C)(CN2C(=O)COC(=O)Cn2[nH]c(=O)c3ccccc3c2=O)C1 (centres undefined)	-1%	6	-88*	-11%	12%[38.3 µM]	0%
CC(C)OCCCNc1ncc2c(n1)CC(c1cccs1)CC2=O (centres undefined)	-1%	.	.	.	12%	.
O=C(Nc1ccccc1O)c1c(O)c2c([nH]c1=O)CCCC2	-2%	.	.	.	-1%	.
COc1cccc2sc(Nc3nc(-c4ccncc4)cs3)nc12	1%	.	.	.	3%	.
O=C1N=C(c2ccccc2)S/C1=C\c1cccs1	3.5µM*	8	38	5.6µM*	7%[38.3 µM]	-10%
CC(=O)Nc1ccc(-c2cc(-c3ccc(NC(C)=O)cc3)nc(-c3ccc(NC(C)=O)cc3)n2)cc1	?	.	11	?	?	-2%
O=C(NCCO)c1cc2cc(Cl)cc(Cl)c2oc1=O	?	.	.	.	-7%	.
COc1ccc(S(=O)(=O)Nc2ccccn2)c(C)c1C	25µM*	?	?	-8%	15%[38.3 µM]	-4%
SMILES	ALDH1A1 block	IMPase cell inh	PNC inhibitor	HPGD inh	IMPase Li inh	ALOX12 inhib
CCC(=O)OC1C2CC3=C4CC(=O)OC(c5ccoc5)[C@]4(C)CCC3[C@@](C)(C2=O)C(CC(=O)OC)C1(C)C (some centres undefined)	8%	.	.	-8%	7%	-1%
COC(=O)c1ccc(CSc2nc3ccccc3s2)o1	-15%	0	?	-18%	10%	0%
CCN(CC)C(=O)c1sc(NC(=O)c2ccncc2)c(C(=O)OC)c1C	14µM*	.	?	22µM*	-2%	-1%
O=C1CC(c2ccccc2)CCc2sccc2N1 (centres undefined)	-4%	3	12	25µM*	-14%[38.3 µM]	-1%
CC1(C(=O)NCCCN2CCOCC2)Oc2cccnc2NC1=O (centres undefined)	2%	.	.	.	1%	.
CCN(CC)C1CC(=O)N(c2cccc(C)c2)C1=O (centres undefined)	3.5µM*	7	12	-28%	-6%	-2%
O=C(N/N=C/c1ccc([N+](=O)[O-])cc1)c1ccc2nc[nH]c2c1	6.3µM*	-2	-88*	-10%	-6%[38.3 µM]	-1%
CCN(CC)c1ccc(NC(=O)CSc2ccsc2[N+](=O)[O-])c(C)c1	15µM*	.	2	13µM*	32%	-6%
COc1ccc(C(=O)Oc2ccc(C(c3c(C)[nH][nH]c3=O)c3c(C)[nH][nH]c3=O)cc2)cc1	.	12	.	.	.	.
O=C(Nc1cccc(C(=O)N2CCCCCC2)c1)c1ccco1	4%	11	48	25µM*	-4%[38.3 µM]	3%
O=C1CCCCCC1C1(O)C(=O)Nc2ccccc21 (centres undefined)	0%	0	-27	-10%	13%[38.3 µM]	2%
C=C/C1=C/Cc2ccccc2[C@H](C[N+](=O)[O-])C(C(C)=O)(C(=O)OC)C1 (some centres undefined)	23%	.	.	-17%	5%	1%
Cn1cnnc1Sc1ccc(/C=C(\CCC(=O)O)c2nc3ccccc3s2)cc1[N+](=O)[O-]	12µM*	.	.	.	-3%	.
Cc1cc(OC(C)C)nc(-c2ccccc2O)n1	14%	1	?	0%	39%[38.3 µM]	6%
CC1(C(=O)Nc2nnc(SCc3ccccc3)s2)Cc2ccccc2C(=O)O1 (centres undefined)	?	1	?	28µM*	30%[38.3 µM]	-4%
CCN(CC)c1ccc(CN(C(=O)c2ccco2)C2CCS(=O)(=O)C2)cc1 (centres undefined)	22µM*	4	?	-5%	11%[38.3 µM]	-1%
COc1cc(/C=C(/C#N)c2nc3ccccc3[nH]2)ccc1OCC(=O)Nc1ccccc1C	2%	9	47	-22%	-4%[38.3 µM]	0%
COCCn1c(=O)c(-c2cccc(C#N)c2)nc2cnc(N3CCNCC3)nc21	?	.	.	?	-22%	2%
N[C@@H](Cc1cccc([N+](=O)[O-])c1)C(=O)O	-9%[13.5 µM]	.	.	-6%	6%	3%[11.4 µM]
CC(C)C[C@@H](CN(C)N=O)N(C[C@H](Cc1ccccc1)N(CCc1ccccc1)N=O)N=O	8.9µM*	.	.	.	10%	.
CC(C)NC(=O)CSc1nnc(-c2ccc(C(C)(C)C)cc2)n1C	6%	9	-100*	-5%	6%	-1%
CC1CCC(O)([C@](C)(C(=O)O)c2ccccc2)CC1 (some centres undefined)	1%[13.5 µM]	.	.	0%	2%	-4%[11.4 µM]
O=C(NCC1CC1)[C@H]1C[C@@H]1[C@H](NP(=O)(c1ccccc1)c1ccccc1)c1ccccc1	5%	.	.	-7%	-1%	-2%
COC(=O)C1=COC(O[C@H]2OC(CO)[C@H](O)C(O)C2O)[C@H]2C1C(=O)C[C@@H]2C (some centres undefined)	0%	.	.	-3%	17%	.
Cc1ccccc1OC(=O)n1c(=S)oc2cc(Cl)ccc21	7.1µM*	-10	-15	?	15%[38.3 µM]	7%
O=C(CSc1nnc(CNC(=O)C23CC4CC(CC(C4)C2)C3)n1-c1ccc(F)cc1)Nc1ccc(F)cc1	10%	2	-3	-6%	4%	-5%

High-throughput results deposited in PubChem BioAssay by National Center for Advancing Translational Sciences (NCATS).
